Assay results reported in PubChem BioAssay (EPA / NIEHS).
Results filed as inconclusive are left out. The source made the active and inactive calls. How the source made its calls, unless noted: active means hit-call score of the fitted dose curve at least 0.9, where 1 is the maximum; inconclusive means response in the unintended direction; inactive means score below 0.9.

What was measured:
[1] = tested on: SRY-box transcription factor 17 (SOX17) Protein Expression, Deisenroth Lab, SOX17 (gene 64321); assay: CCTE_Deisenroth_DEVTOX-GLR_legacy_Sox17: (Legacy) CCTE's DevTox GLR-Endo Assay Evaluation of SRY-box transcription factor 17 (SOX17) Protein Expression, Deisenroth Lab (AID 2284341; active means hit-call score of the fitted dose curve at least 0.9, where 1 is the maximum; inactive means score below 0.9); conditions: actives raise or lower the signal
How it was run: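 Using the RUES2-GLR line, compounds are tested as 10-point series during 48-h defined-media differentiation. Sox17 reporter fluorescence per cell determines positivity; endpoint is percentage positive, analysed bidirectionally versus DMSO baseline.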

[2] = tested on: SERPINA7 (gene 6906); assay: CCTE_GLTED_hTBG: CCTE's human Thyroxine-binding Globulin (TBG) Inhibition Assay, Great Lakes Toxicology and Ecology Division (GLTED) Lab (AID 2284343);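 further: active chemicals lower fluorescence versus DMSO baseline by displacing probe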
How it was run: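 Cell-free binding assay in which human TBG is incubated with test chemical for 2 hours and displacement of the fluorescent probe ANSA is read at 380 nm excitation/475 nm emission. Activity is fitted against DMSO as the negative control.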

[3] = tested on: SRY-box transcription factor 2 (SOX2) Protein Expression, Deisenroth Lab, SOX2 (gene 6657); assay: CCTE_Deisenroth_DEVTOX-GLR_legacy_Sox2: (Legacy) CCTE's DevTox GLR-Endo Assay Evaluation of SRY-box transcription factor 2 (SOX2) Protein Expression, Deisenroth Lab (AID 2284346; active means hit-call score of the fitted dose curve at least 0.9, where 1 is the maximum; inactive means score below 0.9)
How it was run: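 RUES2-GLR human pluripotent cells were differentiated for 48 h with two chemical doses 24 h apart, over 1 nM-200 uM. Sox2+ cells were those above 5x BMAD of the endoderm-control median; percent Sox2+ minus the 0.2% DMSO median was used, from n=4 replicates.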

[4] = tested on: SRY-box transcription factor 17 (SOX17) Protein Expression, Deisenroth Lab, SOX17 (gene 64321); assay: CCTE_Deisenroth_DEVTOX-GLR_Endo_SOX17: CCTE's DevTox GLR-Endo Assay Evaluation of SRY-box transcription factor 17 (SOX17) Protein Expression, Deisenroth Lab (AID 2284413; active means hit-call score of the fitted dose curve at least 0.9, where 1 is the maximum; inactive means score below 0.9)
How it was run: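 RUES2-GLR human pluripotent cells were differentiated toward endoderm for 48 h and received two compound doses 24 h apart (1 nM - 200 uM, 10 points). High-content imaging of fixed cells gave the percent SOX17+ cells per cell count, expressed as percent change versus 0.2% DMSO.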

[5] = tested on: Brachyury (BRA) Protein Expression, TBXT (gene 6862); assay: CCTE_Deisenroth_DEVTOX-GLR_Endo_BRA: CCTE's DevTox GLR-Endo Assay Evaluation of Brachyury (BRA) Protein Expression, Deisenroth Lab (AID 2284417; active means hit-call score of the fitted dose curve at least 0.9, where 1 is the maximum; inactive means score below 0.9)
How it was run: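 Percent BRA+ (mesoderm) RUES2-GLR cells after 48 h differentiation with two exposures, 1 nM - 200 uM; 0.2% DMSO control subtracted.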

[6] = CCTE_Deisenroth_DEVTOX-GLR_Endo_CellCount: Viability Assessment in CCTE's DevTox GLR-Endo Assay, Deisenroth Lab (AID 2284420; active means hit-call score of the fitted dose curve at least 0.9, where 1 is the maximum; inactive means score below 0.9)
How it was run: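 Nuclei counted by fluorescence microscopy as a surrogate for cell number, expressed as percent change relative to 0.2% DMSO control. Human RUES2-GLR cells, 48 h differentiation, dosed twice; 1 nM - 200 uM series.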

[7] = tested on: SRY-box transcription factor 17 (SOX17) Protein Expression, Deisenroth Lab, SOX17 (gene 64321); assay: CCTE_Deisenroth_DEVTOX-GLR_Pluri_SOX17: CCTE's DevTox GLR-Pluri Assay Evaluation of SRY-box transcription factor 17 (SOX17) Protein Expression, Deisenroth Lab (AID 2284427)
How it was run: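 Readout: percent SOX17+ cells (SOX17+ count/cell count) by high-content imaging of an inducible fluorescent reporter, corrected for 0.2% DMSO solvent control. RUES2-GLR cells, 48 h differentiation, dosed twice at 24 h intervals, 1 nM - 200 uM.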

[8] = tested on: SRY-box transcription factor 2 (SOX2) Protein Expression, Deisenroth Lab, SOX2 (gene 6657); assay: CCTE_Deisenroth_DEVTOX-GLR_Pluri_SOX2: CCTE's DevTox GLR-Pluri Assay Evaluation of SRY-box transcription factor 2 (SOX2) Protein Expression, Deisenroth Lab (AID 2284428; active means hit-call score of the fitted dose curve at least 0.9, where 1 is the maximum; inactive means score below 0.9)
How it was run: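 RUES2-GLR (human pluripotent), 48 h post-dosing, 2 exposures q24h, 1 nM–200 uM 10-pt. Fixed, nuclear dye, high-content imaging 5 fields/well. Endpoint: % SOX2+ cells (SOX2+/total count) vs 0.2% DMSO; n≥4.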

[9] = tested on: Brachyury (BRA) Protein Expression, Deisenroth Lab, TBXT (gene 6862); assay: CCTE_Deisenroth_DEVTOX-GLR_Pluri_BRA: CCTE's DevTox GLR-Pluri Assay Evaluation of Brachyury (BRA) Protein Expression, Deisenroth Lab (AID 2284429)
How it was run: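 RUES2-GLR human pluripotent cells differentiated 48 hours with two chemical exposures 24 hours apart, 10-point series 1 nM–200 uM. Fixed, nuclear-stained, imaged; endpoint is percent BRA+ cells minus 0.2% DMSO control.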

[10] = CCTE_Deisenroth_DEVTOX-GLR_Pluri_CellCount: Viability Assessment in CCTE's DevTox GLR-Pluri Assay Evaluation of Total Cell Counts, Deisenroth Lab (AID 2284430; active means hit-call score of the fitted dose curve at least 0.9, where 1 is the maximum; inactive means score below 0.9)
How it was run: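 RUES2-GLR human pluripotent cells, seeded 24 h, then differentiated 48 h with two chemical exposures 24 h apart; 10-point series 1 nM - 200 uM. Fixed, nuclear-stained, imaged (5 fields/well); nuclei count as % change vs 0.2% DMSO.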

[11] = CCTE_Mundy_HCI_iCellGluta_NOG_NeuronCount: CCTE's Neurite Outgrowth Assay in iCellGluta cells for Neuron Count, Mundy Lab (AID 2284340);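 further: cells fixed about 48 h after compound addition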
How it was run: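 Neuron count read by automated high-content imaging of Hoechst 33342 and betaIII-tubulin/Alexa Fluor-488 labelling in human iPSC glutamatergic neurons. Activity fitted relative to DMSO.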

[12] = CCTE_Mundy_HCI_iCellGluta_NOG_NeuriteCount: CCTE's Neurite Outgrowth Assay in iCellGluta cells for Neurite Count, Mundy Lab (AID 2284342);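 further: chemical exposure about 48 hours starting 2 hours after plating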
[13] = CCTE_Padilla_ZF_Score.General: CCTE's 144 Hour Post-fertilization zebrafish Assay Score for General Malformation, Padilla Lab (AID 2284411; active means hit-call score of the fitted dose curve at least 0.9, where 1 is the maximum; inactive means score below 0.9)
How it was run: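 Wild-type zebrafish embryos were plated singly at 6-8 hpf in 10% Hanks' and exposed in sealed wells at 26C until rinsed on 5 dpf. At 6 dpf two blinded assessors scored mortality, hatching and malformations by stereomicroscopy; gain-of-signal versus DMSO.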

[14] = VALA_MIGHUV1_ScratchOnly_WoundArea: VALA Sciences human Umbilical Vein Endothelial Cell Migration (MIGHUV) Assay, Area of Scratch Wound Inhibited Recovery (AID 2284336)
How it was run: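 HUVEC monolayers (9000 cells/well) were scratched after 24 h, dosed within 30 min (six concentrations, triplicate, 0.1% DMSO), allowed 24 h recovery, then fixed. Hoechst-stained nuclei in the wound imaged; cytochalasin D as reference.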

[15] = VALA_TUBIPS_Agonist_CellCount: Viability Assessment in the VALA Sciences human iPS-derived Endothelial Tubule Formation (TUBIPS) Agonism Assay (AID 2284338)
Protocol: VALA_TUBIPS_Agonist is a cell-based, multiplexed assay that uses human iPS-derived endothelial cells (iPSC). Measurements were taken 72 hours after chemical dosing in a 96-well plate.VALA_TUBIPS_Agonist_CellCount is the one of two assay components measured from the VALA_TUBIPS_Agonist assay. It is designed to make measurements of viability, a form of viability reporter, as detected with fluorescence intensity signals by HCS Fluorescent Imaging technology. Data from the assay component VALA_TUBIPS_Agonist_CellCount was analyzed at the endpoint, VALA_TUBIPS_Agonist_CellCount, in the positive analysis fitting direction relative to DMSO as the negative control and baseline of activity. Using a type of viability reporter, loss-of-signal activity can be used to understand viability. To generalize the intended target to other relatable targets, this assay endpoint is annotated to the cell cycle intended target family, where the subfamily is cell count.
[…]

[16] = CCTE_Deisenroth_H295R-HTRF_384WELL_ESTRADIOL: CCTE's H295R-HTRF Assay Evaluation of Estradiol Concentration, Deisenroth Lab (AID 2284361; active means hit-call score of the fitted dose curve at least 0.9, where 1 is the maximum; inactive means score below 0.9); conditions: actives raise or lower the signal
How it was run: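 H295R cells exposed 48 h to chemicals at 0.001 - 100 uM final (nine points, triplicate); estradiol in conditioned medium measured by HTRF immunoassay, fitted bidirectionally versus DMSO. Viability by CellTiter-Glo on same plates.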

[17] = CCTE_Deisenroth_H295R-HTRF_384WELL_TESTOSTERONE: CCTE's H295R-HTRF Assay Evaluation of Testosterone Concentration, Deisenroth Lab (AID 2284373; active means hit-call score of the fitted dose curve at least 0.9, where 1 is the maximum; inactive means score below 0.9); conditions: actives raise or lower the signal
How it was run: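 Testosterone secreted into medium was quantified by direct HTRF immunoassay after a 48 h treatment of H295R adrenocortical cells (nine concentrations, 0.001–100 uM final). Gain or loss fitted relative to DMSO; CellTiter-Glo viability read on same plates.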

[18] = CCTE_Deisenroth_H295R-HTRF_384WELL_CTOX: Cytotoxicity Assessment in CCTE's H295R-HTRF Assay, Deisenroth Lab (AID 2284380)
How it was run: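 H295R adrenocortical carcinoma cells plated 24 h, then exposed 48 h to nine-point series 0.001–100 uM final, triplicate, n=5. ATP measured by CellTiter-Glo 2.0 luminescence on same plates after medium collection; loss versus DMSO.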

[19] = tested on: SRY-box transcription factor 2 (SOX2) Protein Expression, Deisenroth Lab, SOX2 (gene 6657); assay: CCTE_Deisenroth_DEVTOX-GLR_Endo_SOX2: CCTE's DevTox GLR-Endo Assay Evaluation of SRY-box transcription factor 2 (SOX2) Protein Expression, Deisenroth Lab (AID 2284412)
How it was run: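 RUES2-GLR human pluripotent cells were seeded 24 h, then differentiated 48 h with two chemical exposures 24 h apart. Cells were fixed, nuclei stained and imaged by high-content microscopy. Endpoint is %SOX2+ cells over cell count, minus 0.2% DMSO control; 10-point series 1 nM–200 uM.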

SMILES: CCCCC(CC)COC(=O)c1ccccc1C(=O)O (stereo unspecified)
- AC50 [1]: 100 µM (active)
- AC50 [2]: 18.3 µM (active)
- outcome [3]: inactive
- AC50 [4]: 100 µM (active)
- AC50 [5]: 160 µM (active)
- AC50 [6]: 109 µM (active)
- AC50 [7]: 100 µM (active)
- AC50 [8]: 100 µM (active)
- AC50 [9]: 70.4 µM (active)
- outcome [10]: inactive

SMILES: Cc1nn(C)c(Oc2ccccc2)c1C=NOCc1ccc(C(=O)OC(C)(C)C)cc1
- AC50 [11]: 6.47 µM (active)
- AC50 [12]: 1.39 µM (active)

SMILES: CCC(C)OC(=O)N1CCCCC1CCO (stereo unspecified)
- outcome [13]: inactive

SMILES: COC(=O)CSc1cc(N=c2sc(=O)n3n2CCCC3)c(F)cc1Cl
- AC50 [2]: 25.9 µM (active)

SMILES: CC(C)(c1ccc(O)cc1)c1ccc(O)cc1
- outcome [14]: inactive
- outcome [15]: inactive
- AC50 [1]: 51.4 µM (active)
- AC50 [2]: 12.4 µM (active)
- AC50 [3]: 50.7 µM (active)
- AC50 [16]: 37 µM (active)
- AC50 [17]: 0.804 µM (active)
- AC50 [18]: 15 µM (active)
- AC50 [19]: 64.4 µM (active)
- AC50 [4]: 50.8 µM (active)
- AC50 [5]: 83.8 µM (active)
- AC50 [6]: 35.5 µM (active)
- AC50 [7]: 29.3 µM (active)
- AC50 [8]: 38.9 µM (active)
- AC50 [9]: 38.4 µM (active)
- AC50 [10]: 19.7 µM (active)

SMILES: O=C(c1ccccc1)C1CCCCC1
- AC50 [2]: 50 µM (active)

SMILES: S=C(S)NCCNC(=S)S.[Mn+2].[S-]C([S-])=NCCN=C([S-])[S-].[Zn+2]
- outcome [14]: inactive
- outcome [15]: inactive
- outcome [11]: inactive
- outcome [12]: inactive

SMILES: N#CSCSc1nc2ccccc2s1
- AC50 [2]: 33.2 µM (active)
